# Results taken from PubChem BioAssay AID1347075 (National Center for Advancing Translational Sciences (NCATS), 2019).
# The campaign covered roughly 400,000 compounds. About 5,500 (1.4%) were called active. A call without a number means that no potency is given here. Roughly 9% stayed inconclusive and do not appear here. This is one part of a sample in which actives are shown more often than they occur. The call rests on the fitted dose curve; in most records, active means well fitted cell-killing curve with a large enough effect; inconclusive means small, poorly fitted or top-dose-only effect, or effect the other way; inactive means flat fitted curve, though single readings scatter.
# Assay: qHTS assay for MDR1-selective chemotherapeutics: Primary screen using the parental adenocarcinoma cell KB-3-1; further: nearly all actives have a fitted effect of over 60% in size
# Conditions: KB-3-1 viability, CellTiter-Glo ATP luminescence, 72 h; series mostly up to 46.1 µM
# Method in brief: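 Luminescent ATP read-out (CellTiter-Glo) measures survival of drug-naive KB-3-1 cells after 72 h compound exposure at 37 °C. Titration series was screened from lowest to highest concentration, with DMSO vehicle plates as background controls.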
# Potency means the concentration at half of the fitted maximal effect.
row,SMILES,Potency
1,Cc1c(C(=O)Nc2ccccc2)sc2nc3n(c(=O)c12)CCCCC3,inactive
2,COc1ccc(NC(=O)CSc2nnc(-c3nnn(-c4ccc(F)cc4)c3C)o2)cc1,inactive
3,O=C(c1ccc(C(F)(F)F)cc1)N1CCC(=O)N([C@H](COCc2ccccc2)Cc2ccccc2)CC1,inactive
4,CC(C)c1ccc(Cn2c(COc3ccccc3)nc3ccccc32)cc1,inactive
5,COc1ccc(CCNC(=O)c2ccc(-n3c(C)cc4c3CCCC4)cc2)cc1OC,inactive
6,CCCc1nc2sc3c(c2c(=O)n1NC(=O)CCCl)CCCC3,23.1 µM (active)
7,NS(=O)(=O)c1ccc(NC(=O)COc2ccc(S(=O)(=O)NC3CCCCC3)cc2)cc1,inactive
8,Cc1ccc(Cn2c(C)c3cnn(CC(=O)NCc4ccccc4)c(=O)c3c2C)cc1,13 µM (active)
9,Cn1c(=O)c2c(ncn2CC(=O)Nc2cccc(C(F)(F)F)c2)n(C)c1=O,inactive
10,COc1ccccc1OCCCn1c(-c2ccc(Cl)cc2)nc2ccccc2c1=O,inactive
11,COc1cc2[nH]c(=O)n(Cc3ccc(C(=O)NCc4ccc(C)cc4)cc3)c(=O)c2cc1OC,inactive
12,CCOC(=O)c1ccc(NC(=O)c2c(NCc3cccc(OC)c3)sc3c2CCC3)cc1,inactive
13,CCS(=O)(=O)c1ncc(N(Cc2ccc(F)cc2)Cc2ccco2)c(C(=O)Nc2cc(C)ccc2C)n1,inactive
14,CCN(CC)CCOc1ccc2c(c1)C(=NNC(=O)c1ccccn1)c1cc(OCCN(CC)CC)ccc1-2,14.6 µM (active)
15,Cc1cc(C)nc(-n2nc(C)cc2NC(=O)c2ccc(F)cc2F)n1,inactive
16,CCC(C)N(c1ccc(/C=C/c2ccnc3ccccc23)cc1)C(C)CC (centres undefined),inactive
17,O=C(COC(=O)c1ccccc1OCCOc1ccccc1)Nc1cccc(Br)c1,inactive
18,COc1ccc(Cl)cc1NC(=O)CN(C)C(=O)c1cc(-c2cccs2)nn1-c1ccccc1,20.6 µM (active)
19,C/C(=N\N)c1c(-c2ccccc2)c2cc(Br)ccc2[nH]c1=O,inactive
20,CCOC(=O)c1c(C)[nH]c(C)c1S(=O)(=O)N1CCCC(C(=O)NCc2ccccc2Cl)C1 (centres undefined),inactive
21,COc1cccc(N2CCN(S(=O)(=O)c3cc(Br)cc4c3N(C(=O)C3CC3)CC4)CC2)c1,inactive
22,Cc1cccc(C)c1NC(=O)CCS(=O)(=O)c1cccc2nsnc12,inactive

row,SMILES,Potency
1,Cc1nnc2n1N=C(c1ccc3c(c1)NC(=O)CO3)CS2,inactive
2,CCOC(=O)CSC1=Nc2ccccc2C2=NC(CCC(=O)NCc3ccc(F)cc3)C(=O)N12 (centres undefined),inactive
3,CCOc1ccc2nc(N3CCC(C(=O)Nc4cc(C)ccc4C)CC3)sc2c1,inactive
4,CN(N=O)c1ccc(C=C2c3ccccc3-c3ccccc32)cc1,inactive
5,CC(Nc1nc(N2CCCC2)nc2ccccc12)c1ccccc1 (centres undefined),16.4 µM (active)
6,Nc1cc(N2CCCCCC2)c2nonc2c1[N+](=O)[O-],11.6 µM (active)
7,CCOc1ccc(C(=O)c2cn(Cc3ccc(F)cc3)c3ccc(F)cc3c2=O)cc1,inactive
8,O=S1(=O)N=C(Oc2cccc(Br)c2)c2ccccc21,inactive
9,CCOC(=O)c1ccc(NC(=O)C2CC(=O)NC(=Nc3ccc(C)c(C)c3)S2)cc1 (centres undefined),inactive
10,Brc1cccc[n+]1Cc1cccc(C[n+]2ccccc2Br)c1,inactive
11,O=C(Nc1ccccc1F)c1ccc(S(=O)(=O)N2CCCCCC2)cc1,inactive
12,COc1cc(C(=O)NCc2ccncc2)cc(Br)c1OCc1ccccc1,inactive
13,COc1ccc(CCNC(=O)c2cc3cccc4c3n2CC(C)S4)c(OC)c1OC (centres undefined),inactive
14,O=C(CSc1oc(-c2ccccc2)nc1S(=O)(=O)c1ccc(Br)cc1)NC1CCCCC1,inactive
15,CCOc1ccccc1NC(=O)CN1CCCN(Cc2cccc(Cl)c2)S1(=O)=O,inactive
16,O=C1CCC[C@@H]2C[C@@]3(C[C@@H]4CCN1[C@H]24)Nc1ccccc1NC3=NCc1ccccc1,inactive
17,Cc1ccc(C(=O)Nc2ncccc2C)cc1S(=O)(=O)N1CCOCC1,inactive
18,COc1ccccc1CN1CCC(CNC(=O)c2cnn(-c3cccc(Cl)c3)c2C2CCN(C(=O)OC(C)(C)C)CC2)CC1,inactive
19,CC1CCCCN1S(=O)(=O)c1ccc(C(=O)Nc2nnc(-c3cccs3)o2)cc1 (centres undefined),9.2 µM (active)
20,COc1cccc(CNC(=O)c2ccc3c(Cl)c4c(nc3c2)CCCC4)c1,inactive
21,CCOc1ccc(C(CCc2ccccc2)NC(=O)c2ccc(OC)c(OC)c2)cc1OCC (centres undefined),inactive
22,CCC(=O)N1CCc2cc(S(=O)(=O)NC(Cc3ccccc3)C(=O)NCc3ccccc3)ccc21 (centres undefined),inactive

row,SMILES,Potency
1,O=C(/C=C/c1ccc(Cl)cc1)N1CCN(c2ccccc2[N+](=O)[O-])CC1,inactive
2,CC(=O)OC1=C(C(C)=O)N(Cc2ccccc2)S(=O)(=O)c2ccccc21,inactive
3,CCOC(=O)c1cccc(NC(=O)Cn2cnc3nc4c(cc3c2=O)CCCC4)c1,inactive
4,Cc1cc(O)c(C(c2ccccc2)N2CCN(c3ccccc3F)CC2)c(=O)n1Cc1ccco1 (centres undefined),inactive
5,COc1cc(CNCCSc2nnnn2C)ccc1OCc1ccc(Cl)cc1Cl,inactive
6,Cc1nnc(NC(=O)CSc2nccn2-c2cccc(C)c2C)s1,3.66 µM (active)
7,COc1ccc(N(C)C(=O)C2CCN(S(=O)(=O)c3cc(Br)cc4c3N(C(C)=O)CC4)CC2)cc1,inactive
8,CCCc1ccc(OCCNC(=O)c2ccccc2Br)cc1,inactive
9,COc1ccc(CC(=O)N2CC(=O)Nc3ccc(Br)cc3C2c2ccc(F)cc2)cc1OC (centres undefined),inactive
10,O=C(NCc1ccc(Cl)cc1)c1ccc2c(c1)nnn2C1CCCC1,inactive
11,CCN(CC)c1ccc(/C=N/NC(=O)c2cnccn2)c(O)c1,0.731 µM (active)
12,CC(=O)c1c(C)oc2ccc(NS(=O)(=O)c3ccccc3)cc12,inactive
13,CNC(=O)c1cccc2nc3ccccc3nc12,16.4 µM (active)
14,CC(C)c1ccc(-c2noc(C3CCCN(S(C)(=O)=O)C3)n2)cc1 (centres undefined),20.6 µM (active)
15,CN(C)S(=O)(=O)N1CCC(Oc2cccc(C(=O)NCCCC3CCCC3)c2)CC1,14.6 µM (active)
16,CN(C)c1cccc2ccccc12,inactive
17,CCOc1ccccc1CNC(=O)c1cnc2c(-c3ccc(OCC)c(OCC)c3)c(C)nn2c1C,inactive
18,COc1ccccc1CNS(=O)(=O)c1cc(Br)cc2c1N(C(C)=O)C(C)C2 (centres undefined),inactive
19,O=C(Nc1ccccc1Cl)c1ccccc1S(=O)(=O)c1ccccc1[N+](=O)[O-],inactive
20,COc1ccc(CN2C(=O)C(NC(=O)c3cccc(C)c3)(C(F)(F)F)N=C2c2ccccc2)cc1 (centres undefined),inactive
